Consider four compounds from PubChem BioAssay (EPA / NIEHS).

Read-out in test [1]: Transforming growth factor beta 1 (TGFb1), TGFB1 (gene 7040)
Briefly: BSK_KF3CT_TGFb1: BioMAP Diversity Plus: KF3CT Assay for Transforming growth factor beta 1 (TGFb1) Biomarker Activity (AID 2283072). The following applies: primary human keratinocytes with fibroblasts; actives raise or lower the signal. Summed up: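 KF3CT co-culture (keratinocytes + fibroblasts), 24 h exposure → TGF-b1 ELISA → bidirectional fit, DMSO = baseline. Parallel SRB total-protein staining (0.1% SRB, 10% TCA fixation, 560 nm) for cytotoxicity.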

Read-out in test [2]: C-C motif chemokine 2 (Homo sapiens) (UniProt P13500)
The test is described as follows: BSK_KF3CT_MCP1: BioMAP Diversity Plus: KF3CT Assay for Monocyte Chemoattractant Protein 1 (MCP1/CCL2) Biomarker Activity (AID 2283073). The following applies: primary human keratinocytes with fibroblasts; actives raise or lower the signal. The gist of the method: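 KF3CT skin co-culture (keratinocytes/foreskin fibroblasts), 24 h post-dose; MCP-1 by ELISA; gain/loss of signal fit bidirectionally vs DMSO baseline.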

Read-out in test [3]: Matrix Metallopeptidase 9 (MMP9), MMP9 (gene 4318)
Briefly: BSK_KF3CT_MMP9: BioMAP Diversity Plus: KF3CT Assay for Matrix Metallopeptidase 9 (MMP9) Biomarker Activity (AID 2283074). Conditions: primary human keratinocytes with fibroblasts; actives raise or lower the signal. Summed up: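 ELISA read-out of MMP-9 at 24 h post-dosing in a co-culture of human skin keratinocytes and foreskin fibroblasts. Gain or loss of signal was fitted in both directions against DMSO.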

Read-out in test [4]: CD40, CD40 (gene 958)
The test is described as follows: BSK_LPS_CD40: BioMAP Diversity Plus: LPS Assay for CD40 Biomarker Activity (AID 2283076). The following applies: primary human HUVEC with PBMC; actives raise or lower the signal. Summed up:
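ELISA readout of CD40 in HUVEC/PBMC co-culture (BSK_LPS system), 24 h post-dosing; bidirectional curve fit, DMSO baseline; parallel SRB total-protein staining for cytotoxicity.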

Read-out in test [5]: E-selectin (Homo sapiens) (UniProt P16581)
Briefly: BSK_LPS_Eselectin: BioMAP Diversity Plus: LPS Assay for Eselectin Biomarker Activity (AID 2283077). The following applies: primary human HUVEC with PBMC; actives raise or lower the signal. The gist of the method:
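ELISA readout of E-selectin, 24 h post-dose, HUVEC + PBMC co-culture (LPS system). Gain or loss of signal vs DMSO baseline, bidirectional fit.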

Read-out in test [6]: Interleukin-8 (IL8), CXCL8 (gene 3576)
Briefly: BSK_LPS_IL8: BioMAP Diversity Plus: LPS Assay for Interleukin-8 (IL8) Biomarker Activity (AID 2283078). Conditions: primary human HUVEC with PBMC; actives raise or lower the signal. Summed up: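 HUVEC + PBMC co-culture, LPS-activated; test chemicals dosed, IL-8 read by ELISA at 24 h. Bidirectional curve fit vs DMSO baseline (gain or loss of signal).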

The nature of test [7]: BSK_LPS_SRB: Viability Assessment in the BioMAP Diversity Plus: LPS Assay (AID 2283079).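 Also: total protein by sulforhodamine B absorbance as a cytotoxicity measure; measured one day after compound addition.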 Conditions: primary human HUVEC with PBMC. The gist of the method: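 HUVEC + PBMC co-culture, LPS-stimulated; compound 24 h. 10% TCA fix, 0.1% SRB stain, A560. Bidirectional fit vs DMSO.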
Read-out in test [8]: Interleukin-1 alpha (IL1a), IL1A (gene 3552)
The test is described as follows: BSK_LPS_IL1a: BioMAP Diversity Plus: LPS Assay for Interleukin-1 alpha (IL1a) Biomarker Activity (AID 2283080). The following applies: primary human HUVEC with PBMC; actives raise or lower the signal. The gist of the method:
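HUVEC/PBMC co-culture, LPS system; 24 h after dosing; IL-1a by ELISA; gain or loss of signal fitted bidirectionally vs DMSO baseline.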

Read-out in test [9]: Monocyte Chemoattractant Protein-1 (MCP1), CCL2 (gene 6347)
The test is described as follows: BSK_LPS_MCP1: BioMAP Diversity Plus: LPS Assay for Monocyte Chemoattractant Protein-1 (MCP1) Biomarker Activity (AID 2283081). Conditions: primary human HUVEC with PBMC; actives raise or lower the signal. The gist of the method:
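ELISA read-out of MCP-1 after 24 h chemical dosing of a human umbilical vein endothelial cell/peripheral blood mononuclear cell co-culture stimulated with LPS. Gain or loss of signal fitted relative to DMSO controls.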

A short description of test [10]: BSK_LPS_PGE2: BioMAP Diversity Plus: LPS Assay for Prostaglandin E2 (PGE2) Biomarker Activity (AID 2283082). The following applies: primary human HUVEC with PBMC; actives raise or lower the signal. Summed up: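 Compounds were added to the LPS co-culture of endothelium and PBMC, and PGE2 was measured by ELISA after 24 h. Responses in either direction were fitted with DMSO as baseline.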

Read-out in test [11]: Tissue Factor, F3 (gene 2152)
The test is described as follows: BSK_LPS_TissueFactor: BioMAP Diversity Plus: LPS Assay for Tissue Factor Biomarker Activity (AID 2283084). The following applies: primary human HUVEC with PBMC; actives raise or lower the signal. The gist of the method:
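HUVEC/PBMC co-culture, LPS-activated; CD142 ELISA read 24 h post-dose; bidirectional curve fit vs DMSO negative control.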

Read-out in test [12]: Vascular cell adhesion molecule 1 (VCAM1), VCAM1 (gene 7412)
Briefly: BSK_LPS_VCAM1: BioMAP Diversity Plus: LPS Assay for Vascular cell adhesion molecule 1 (VCAM1) Biomarker Activity (AID 2283086). The following applies: primary human HUVEC with PBMC; actives raise or lower the signal. The gist of the method:
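Cells are dosed in an LPS-stimulated endothelial/mononuclear co-culture and, after 24 h, VCAM-1 is quantified by ELISA. Activity in either direction is fitted relative to the DMSO negative control.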

Read-out in another test: CD38, CD38 (gene 952)
Briefly: BSK_SAg_CD38: BioMAP Diversity Plus: SAg Assay for CD38 Biomarker Activity (AID 2283087). The following applies: primary human HUVEC with PBMC; actives raise or lower the signal. Summed up:
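CD38 quantified by ELISA (fluorescence) in a superantigen-activated endothelial cell–PBMC co-culture at 24 h post-dose. Activity fitted in both directions relative to DMSO; parallel SRB and Alamar Blue cytotoxicity read-outs.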

Read-out in test [13]: CD40, CD40 (gene 958)
Briefly: BSK_SAg_CD40: BioMAP Diversity Plus: SAg Assay for CD40 Biomarker Activity (AID 2283088). Conditions: primary human HUVEC with PBMC; actives raise or lower the signal. The gist of the method:
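HUVEC/PBMC co-culture, 24 h post-dose; CD40 by ELISA, fluorescence intensity; bidirectional fit vs DMSO negative control.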

Read-out in the next test: CD69, CD69 (gene 969)
The test is described as follows: BSK_SAg_CD69: BioMAP Diversity Plus: SAg Assay for CD69 Biomarker Activity (AID 2283089). Conditions: primary human HUVEC with PBMC; actives raise or lower the signal. The gist of the method:
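HUVEC co-cultured with PBMC were dosed with chemical, and CD69 was measured by ELISA with fluorescence read-out 24 h later. Bidirectional curve fitting used DMSO as negative control and activity baseline.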

Read-out in test [14]: Monocyte Chemoattractant Protein-1 (MCP1), CCL2 (gene 6347)
Briefly: BSK_SAg_MCP1: BioMAP Diversity Plus: SAg Assay for Monocyte Chemoattractant Protein-1 (MCP1) Biomarker Activity (AID 2283090). Conditions: primary human HUVEC with PBMC; actives raise or lower the signal. The gist of the method: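 Values derive from bidirectional fitting of ELISA-measured MCP1 against DMSO controls. Readings were taken 24 h after dosing human vascular endothelial cells co-cultured with peripheral blood mononuclear cells under superantigen stimulation.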

Read-out in test [15]: E-selectin (Homo sapiens) (UniProt P16581)
The test is described as follows: BSK_SAg_Eselectin: BioMAP Diversity Plus: SAg Assay for Eselectin Biomarker Activity (AID 2283091). The following applies: primary human HUVEC with PBMC; actives raise or lower the signal. Summed up: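 E-selectin ELISA readout at 24 h post-dosing in human umbilical vein endothelial cell/PBMC co-culture; gain or loss of signal fitted relative to DMSO baseline.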

Read-out in test [16]: Tumor necrosis factor (Homo sapiens) (UniProt P01375)
Briefly: BSK_LPS_TNFa: BioMAP Diversity Plus: LPS Assay for Tumour Necrosis Factor alpha (TNFa) Biomarker Activity (AID 2283085).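 As to AC50: TNFa protein level quantified by ELISA in the co-culture.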 The following applies: primary human HUVEC with PBMC; actives raise or lower the signal. The gist of the method: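 Cells (umbilical vein endothelium plus peripheral blood mononuclear cells) were dosed with chemical, incubated 24 h, then TNFa was quantified by ELISA; values derive from bidirectional fitting with DMSO as baseline.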

Read-out in test [17]: Macrophage colony-stimulating factor (MCSF), CSF1 (gene 1435)
Briefly: BSK_LPS_MCSF: BioMAP Diversity Plus: LPS Assay for Macrophage colony-stimulating factor (MCSF) Biomarker Activity (AID 2283083). Conditions: primary human HUVEC with PBMC; actives raise or lower the signal. The gist of the method: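 HUVEC + PBMC co-culture (human primary), 24 h post-dose; M-CSF by ELISA; gain/loss of signal fitted bidirectionally vs DMSO baseline.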

Activity calls are given as the source filed them. The calls were made as follows: active = hit-call score of the fitted dose curve at least 0.9, where 1 is the maximum; inactive = score below 0.9.

Sequence of E-selectin (Homo sapiens) (P16581 whole entry, looked up): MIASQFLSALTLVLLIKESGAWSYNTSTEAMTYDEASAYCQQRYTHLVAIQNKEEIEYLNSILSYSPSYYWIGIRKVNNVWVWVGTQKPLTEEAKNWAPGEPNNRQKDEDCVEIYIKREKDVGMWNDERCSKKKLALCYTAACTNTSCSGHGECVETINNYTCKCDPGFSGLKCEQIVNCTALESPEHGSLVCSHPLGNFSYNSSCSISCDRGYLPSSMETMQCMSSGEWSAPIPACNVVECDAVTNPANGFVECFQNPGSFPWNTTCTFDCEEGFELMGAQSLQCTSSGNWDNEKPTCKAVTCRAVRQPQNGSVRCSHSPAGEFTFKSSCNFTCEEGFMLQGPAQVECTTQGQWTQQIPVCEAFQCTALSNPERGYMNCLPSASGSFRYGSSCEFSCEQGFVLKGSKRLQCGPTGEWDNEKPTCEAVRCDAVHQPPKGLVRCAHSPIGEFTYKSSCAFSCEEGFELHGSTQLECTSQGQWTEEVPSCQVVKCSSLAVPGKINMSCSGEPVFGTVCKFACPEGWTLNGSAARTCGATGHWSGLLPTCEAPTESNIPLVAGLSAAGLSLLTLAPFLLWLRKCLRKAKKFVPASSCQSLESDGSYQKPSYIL
Sequence of Tumor necrosis factor (Homo sapiens) (P01375 whole entry, looked up): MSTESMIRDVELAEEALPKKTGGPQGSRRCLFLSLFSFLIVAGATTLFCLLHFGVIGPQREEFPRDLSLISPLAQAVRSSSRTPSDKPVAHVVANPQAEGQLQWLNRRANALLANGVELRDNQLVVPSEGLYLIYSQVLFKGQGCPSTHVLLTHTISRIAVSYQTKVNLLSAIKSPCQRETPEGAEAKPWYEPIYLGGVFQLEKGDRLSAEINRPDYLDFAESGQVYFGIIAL

Take `NCC1(Cc2noc(=O)[nH]2)CCCCC1`: the outcome is “inactive” in test [1]; “inactive” in test [2]; “inactive” in test [3]; “inactive” in the test with CD40, CD40 (gene 958) [4]; “inactive” in [5]; “inactive” in test [6]. Moreover, the outcome in test [7], in [8], in test [9], in test [10], in [11] and in test [12] was inactive. Also, the outcome in the test with CD38, CD38 (gene 952) was “inactive”; in the test with CD40, CD40 (gene 958) [13], “inactive”; in the test with CD69, CD69 (gene 969), “inactive”; in test [14], “inactive”; in [15] it was “inactive”.

With `Cc1ccccc1Cl`, the outcome in test [1] is “inactive”; in [2], “inactive”; in test [3] it was “inactive”; with CD40, CD40 (gene 958) [4] it was “inactive”; in [5] it was “inactive”; in [6], “inactive”. Also, the result in [7], in test [8], in test [9], in [10], in test [11] and in test [16] was inactive. Moreover, the outcome in [12] was “inactive”; with CD38, CD38 (gene 952) it was “inactive”; in the test with CD40, CD40 (gene 958) [13] it was “inactive”; in the test with CD69, CD69 (gene 969), “inactive”; in test [15], “inactive”.

In the case of `CCCCCCCCCCC`, the outcome in test [1] is “inactive”; in test [2], “inactive”; in test [3], “inactive”; with CD40, CD40 (gene 958) [4], “inactive”; in test [5], “inactive”; in test [6], “inactive”. In addition, the outcome in test [7] is “inactive”; in test [8], “inactive”; in [10], “inactive”; in [11] it was “inactive”; in test [12] it was “inactive”; with CD38, CD38 (gene 952), “inactive”. The outcome with CD40, CD40 (gene 958) [13] is “inactive”; with CD69, CD69 (gene 969), “inactive”; in test [15], “inactive”.

In general, AC50 refers to the midpoint of the concentration-response curve, whichever way the signal moves. Turning to `Cc1oc(-c2ccccc2)nc1CCOc1cccc2c1ccn2CCC(=O)O`, the outcome in [1] is “inactive”; in [2] it was “inactive”; in [3] it was “inactive”; in the test with CD40, CD40 (gene 958) [4], “inactive”; in [5], “inactive”; in test [6], “inactive”. The outcome was “inactive” in [7]; “inactive” in [8]; “inactive” in [17]; “inactive” in [11]; “inactive” in test [12]; “inactive” in the test with CD38, CD38 (gene 952). The outcome was “inactive” with CD40, CD40 (gene 958) [13]; “inactive” with CD69, CD69 (gene 969); “inactive” in [15]. The half-maximal activity concentration (AC50) was 5.34 µM (active) in test [10] and 0.655 µM (active) in test [16].
